# Measured values: the supplement of paper PMC4894684
# Structures can show the parent of a compound that is named as a salt. ± gives the standard deviation of the averaged measurements.
# System: Toxoplasma gondii RH (in HFF)
# Assay: parasite growth relative to the screen mean (all compounds = 100%); higher = less inhibition of parasite growth
# Settings: 5 µM; 72 h; oxygen 21 %
# How it was run: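 Each value is parasite growth expressed against the screen mean, averaged over two screens, where the mean of all compounds = 100%. The screen used 5 µM final compound on confluent human foreskin fibroblasts infected with RH β-Gal–GFP Toxoplasma (MOI 1:5) within 2 h and grown 72 h at 21% O2. Parasite number was measured by a CPRG β-Gal assay against in-plate standard curves.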
row,SMILES,parasite growth
1,CCCN[C@@H]1CCc2c(OC)cccc2[C@@H]1C [(+)-AJ 76 hydrochloride],66.5 ± 24%
2,O=C1Nc2ccccc2C2(CCN(CCc3ccc(C(F)(F)F)cc3)CC2)O1,99.9 ± 20%
3,CCOC(=O)c1cncn1[C@H](C)c1ccccc1 [Etomidate],114 ± 17%
4,Cc1[nH]c2ccc(Cl)cc2c1C1=CCNCC1,129 ± 8.1%
5,CCCN(C/C=C/I)C1CCc2ccc(O)cc2C1 (centres undefined) [7-Hydroxy-PIPAT maleate],181 ± 37%
6,OC(Cc1ccncc1)C(Cl)(Cl)Cl (centres undefined),133 ± 9.6%
7,CCCN(CCC)[C@@H]1CCc2c(OC)cccc2[C@@H]1C [(+)-UH 232 maleate],115 ± 20%
8,O=Cc1cn(Cc2ccc(Cl)cc2)c2ccccc12 [Oncrasin 1],113 ± 44%
9,CCCCC1(C2CCCC2)Cc2cc(OCCCC(=O)O)c(Cl)c(Cl)c2C1=O (centres undefined),124 ± 5%
10,Cn1c2c(c3ccccc31)CCNCC2,118 ± 15%
11,C[C@H](Cc1ccc(OCC(=O)O)cc1)NC[C@H](O)c1cccc(Cl)c1,90.6 ± 30%
12,O=c1[nH]c2ccccc2n1CCCN1CCC(n2c(=O)[nH]c3cc(Cl)ccc32)CC1 [Domperidone],129 ± 11%
13,Cn1cc(C(=O)C(=O)N[C@H]2CN3CCC2CC3)c2ccccc21,96.5 ± 6.7%
14,CCC(Oc1ccc(Cl)cc1)C(=O)OC1C[C@H]2CC[C@@H](C1)N2C (some centres undefined) [SM-21 maleate],95.2 ± 2.9%
15,COc1ccc(CCN2CCC(Nc3nc4ccccc4n3Cc3ccc(F)cc3)CC2)cc1 [Astemizole],< 0%
16,CN1CCN(c2ccc3ccccc3n2)CC1 [N-Methylquipazine dimaleate],111 ± 14%
17,CC[C@@H](CO)NC(=O)[C@@H]1C=C2c3cccc4c3c(cn4C)C[C@H]2N(C)C1 [Methysergide maleate],189 ± 24%
18,COc1ccc(C(=O)c2c(C)n(CCN3CCOCC3)c3cc(I)ccc23)cc1,149 ± 18%
19,CC(C)(Cc1c[nH]c2ccc(Cl)cc12)NCCOc1ccccc1OCC1CC1,< 0%
20,Oc1cc2c(cc1O)[C@H]1c3ccccc3CN[C@@H]1CC2 (racemic) [Dihydrexidine hydrochloride],153 ± 4.6%

row,SMILES,parasite growth
1,CC(C)C[C@@H](N)C1(c2ccc(Cl)cc2)CCC1,111.4 ± 0.42%
2,O=C1/C(=C/c2ccccc2)C[C@@]2(O)[C@H]3Cc4ccc(O)c5c4[C@@]2(CCN3CC2CC2)[C@H]1O5 [BNTX maleate],< 0%
3,FC(F)(F)c1cccc(C2=CCN(CCc3ccc4ccccc4c3)CC2)c1 [Xaliproden hydrochloride],159.2 ± 1.1%
4,Oc1ccc2c3c1O[C@H]1c4[nH]c5c(c4C[C@@]4(O)[C@@H](C2)N(CC2CC2)CC[C@]314)C[C@@]1(O)[C@H]2Cc3ccc(O)c4c3[C@@]1(CCN2CC1CC1)[C@H]5O4 [nor-Binaltorphimine dihydrochloride],123 ± 3.2%
5,CNCCc1cnc[nH]1 [N α-Methylhistamine dihydrochloride],102 ± 1.5%
6,c1ccc(CCCCN2CCC(c3ccccc3)CC2)cc1 [4-PPBP maleate],82.8 ± 5.3%
7,C/C(O)=C(\C#N)C(=O)Nc1cc(Br)ccc1Br,130 ± 7.2%
8,"CN1CCc2cc3c(cc2C1C1OC(=O)c2c1ccc1c2OCO1)OCO3 (single isomer, unassigned; (+)) [(+)-Bicuculline]",141 ± 54%
9,Clc1cccc(SC2CCNCC2)n1 [Anpirtoline hydrochloride],76.4 ± 27%
10,C(=C\c1ccccc1)/CN1CCN(CCOC(c2ccccc2)c2ccccc2)CC1,16.2 ± 8.1%
11,CC(=O)N(C)c1cccc(-c2ccnc3c(C(=O)c4cccs4)cnn23)c1 [Indiplon],79.5 ± 17%
12,CC(C)[C@@]1(NC(=O)[C@@H]2C[C@@H]3c4cccc5[nH]cc(c45)C[C@H]3N(C)C2)O[C@@]2(O)[C@@H]3CCCN3C(=O)[C@H](Cc3ccccc3)N2C1=O [Dihydroergocristine mesylate],8.76 ± 1.6%
13,CC(C(=O)OC1CC2CCC(C1)N2C)c1ccc(Br)cc1 (centres undefined) [PG-9 maleate],101 ± 1.4%
14,N.N.[Cl][Pt][Cl] [Cisplatin],144 ± 80%
15,CN1Cc2ccccc2[C@@H]2c3cccc4[nH]cc(c34)C[C@H]21,132 ± 9.8%
16,O=C(O)Cc1cccnc1C(=O)O [Homoquinolinic acid],85.7 ± 1.6%
17,O=C(Cc1ccc(Cl)c(Cl)c1)N1CCCCC1CN1CCCC1 (centres undefined),82.1 ± 15%
18,CC(C)NCC(O)c1ccc(N)c(C#N)c1 (centres undefined) [Cimaterol],130 ± 2.8%
19,N=C(N)NN [Aminoguanidine hydrochloride],124 ± 28%
